Screens (PubChem BioAssay)
Only some compounds are listed: those with a hit (about 5.2% of all), similar ones and a draw of the others.
FBPA coupling cs – qHTS Assay for Inhibitors of Fructose-1,6-bisphosphate Aldolase from Giardia Lamblia: Coupling assay counterscreen | coupling enzyme system counterscreen, AmpLite Red fluorescence | activity change, negative = inhibition, % at 58.2 µM, hits read low | 290,000 compounds, 0.67% hits | AID 2472, 2010; in the data active means activity change below about -30%
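Compounds tested against the coupling enzymes alone at 57.5 uM final; readout was AmpLite Red fluorescence (525/598 nm) after 20 min at RT.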
Sfp inh – qHTS Assay for Inhibitors of Bacillus subtilis Sfp phosphopantetheinyl transferase (PPTase); 310,000 compounds, 3.5% hits; Potency, µM, actives largely listed as inhibitors; Biochemical Sfp PPTase activity, qHTS; 4'-phosphopantetheinyl transferase ffp (Bacillus subtilis), Q9F4F7;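 further: the enzyme is Sfp with the accession as filed and its product quenches rhodamine fluorescence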
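Fluorescence-quenching assay with 15 nM Sfp, 5 uM rhodamine-CoA and 12.5 uM BHQ-2-labelled ybbR peptide in pH 7.6 Hepes/MgCl2 buffer. Enzyme was pre-incubated with compound for 15 min at room temperature. Rate was taken from the 30-min fluorescence change (525/598 nm).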
Tau FP inhib – qHTS for Inhibitors of Tau Fibril Formation, Fluorescence Polarization; K18 P301L tau heparin fibrillization, Alexa594 FP, 6 h; 280,000 compounds, 0.39% hits; Potency, µM (titrated, usually from 57.7 µM), usual class: inhibitors; further: nearly all actives have a fitted effect of over 55% in size
Target sequence (P10636 561-689 P618L limits assumed): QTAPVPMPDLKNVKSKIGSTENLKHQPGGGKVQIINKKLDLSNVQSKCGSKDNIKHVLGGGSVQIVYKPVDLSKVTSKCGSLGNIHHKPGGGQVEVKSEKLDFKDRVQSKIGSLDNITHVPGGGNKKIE
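Heparin (20 uM) drove fibril formation of recombinant tau K18 P301L, 15 uM unlabeled with 0.24 uM Alexa 594 label, for 6 hr at 37 C in 100 mM sodium acetate pH 7. Fluorescence polarization (555/632 nm) read 1 hr after 30 uM ThT.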
Tau fluor cs – Counterscreen qHTS for Inhibitors of Tau Fibril Formation, Fluorescence Polarization | AID 1463, 2008 | tau K18 P301L Alexa594 fluorescence, heparin fibrillization | 280,000 compounds, 0.93% hits | Potency, µM (titrated, usually from 57.7 µM); further: nearly all actives have a fitted effect of over 55% in size
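Human tau K18 P301L (15 uM unlabeled, 0.24 uM Alexa 594-labeled) in 100 mM sodium acetate pH 7 with 20 uM heparin, 6 hr at 37 C. ThT 30 uM added, 1 hr ambient; Alexa 594 FP and total fluorescence read at 555/632 nm.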
Tau fibril ThT – qHTS for Inhibitors of Tau Fibril Formation, Thioflavin T Binding | Microtubule-associated protein tau (Homo sapiens), P10636 | recombinant tau K18 P301L (four-repeat tau fragment), heparin-induced fibrillization, ThT fluorescence | Potency, µM (highest dose often 57.4 µM), most hits filed as inhibitors | 270,000 compounds, 2.1% hits; further: nearly all actives have a fitted effect of over 55% in size
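Tau K18 P301L fragment (15 uM unlabeled plus 0.24 uM Alexa 594-labeled) in 100 mM sodium acetate pH 7 with compound, fibrillization induced by 20 uM heparin for 6 hr at 37 C. Thioflavin T (30 uM) added, fluorescence read after 1 hr (ex 450, em 510 nm).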
Numbers stand for hits; . = inactive; ? = inconclusive; / = no result shown; [ ] = remark or other dose. Unless noted, the call rests on the fitted dose curve; in most records, active means well fitted curve in the direction sought with a large enough effect; inconclusive means small, poorly fitted or top-dose-only effect, or another doubt; inactive means no such curve, though single readings can be large; an effect the other way counts as inactive or inconclusive.

SMILES	FBPA coupling cs	Sfp inh	Tau FP inhib	Tau fluor cs	Tau fibril ThT
CC1CCCCC12NC(=S)N(c1ccccc1)N2 (stereo not drawn)	.	17.8µM	?	.	25.1µM
COc1ccc(-n2c(=O)c3c4c(sc3n(Cc3cc(=O)n5c(C)cccc5n3)c2=O)CCC4)c(OC)c1	/	/	.	.	.
CC1CCCC(C)N1C(=S)NCc1ccco1 (stereo not drawn)	.	35µM	.	.	?
Cc1ccc(-c2csc(NC(=O)c3cccc(N4C(=O)CCC4=O)c3)n2)o1	.	20µM	.	.	.
O=C(NCCCN1CCOCC1)c1sc2cc(Cl)ccc2c1Cl	.	.	.	.	.
CC1=C(CC/C(C)=N/NC(N)=S)C(C)(C)CCC1	.	45µM	.	.	?
O=C(Nc1cc(Br)c(O)c(Br)c1)c1cccc(NC(=O)c2ccco2)c1	.	?	/	/	/
CS(=O)(=O)N1CCC2(CCCN(Cc3cc(C(F)(F)F)cc(C(F)(F)F)c3)C2)CC1	.	.	/	/	/
COC(=O)c1cc(NC(=S)Nc2cc(Cl)cc(Cl)c2)cc(C(=O)OC)c1	.	.	32µM	?	.
Nc1nc(-c2cccs2)c(-c2cccs2)s1	.	.	/	/	/
Cc1cc(=O)[nH]c(N/N=C/c2sccc2C)n1	.	13µM	.	.	.
CCNc1ncc2nc(-c3ccc(OC)cc3)c(=O)n(Cc3cccs3)c2n1	.	.	/	/	/
O=c1[nH]c2ccc([N+](=O)[O-])cc2nc1/C=C(\O)c1ccccc1	.	.	.	.	?
O=[N+]([O-])c1ccc(-c2nc3ccc([N+](=O)[O-])cc3[nH]2)cc1	.	.	?	?	2.8µM
COc1cccc(NC(=O)CSc2nc3ccc(NC(=O)c4cccs4)cc3s2)c1	/	/	7.9µM	7.1µM[quencher]	.
O=c1[nH]c(CN2CCN(c3ccccc3Cl)CC2)nc2ccsc12	.	.	.	.	.
CC1=C(C#N)C(=O)NC(=O)/C1=C/c1ccc(-c2ccc(S(N)(=O)=O)cc2)o1	.	79µM	.	?	16µM
CC(C)=CCC/C(C)=C/CO/N=C1/C[C@@H](O)[C@@H](O)[C@@H]2[C@@H]3C(=O)N([C@@H](C)c4ccccc4)C(=O)[C@H]3CC[C@@H]12	.	.	.[11.6 µM]	.[11.6 µM]	.[11.5 µM]
CCCCOc1ccc(C(=S)N2CCC(C(N)=O)CC2)cc1	.	.	.	.	.
CCOc1ccc(C2C(C(=O)Nc3ccccc3OC)=C(C)Nc3c(C(=O)Nc4cccc(C)c4)cnn32)cc1 (stereo not drawn)	/	/	?	.	.
N#Cc1ccc(CN2CC3(CCN(C(=O)c4ccco4)CC3)C2)cc1	.	.	/	/	/
Cn1cnnc1Sc1ccc(/C=C/C(=O)c2ccc(O)cc2)cc1[N+](=O)[O-]	.	.	.	?	14µM
CCCCCCCCCCCC	.	.	/	/	/
CCS(=O)(=O)c1ncc(N(Cc2ccco2)Cc2sccc2C)c(C(=O)Nc2cc(C)ccc2C)n1	/	/	.	.	.
C=CCn1c(Cc2ccccc2)n[nH]c1=S	.	.	.	.	.
SMILES	FBPA coupling cs	Sfp inh	Tau FP inhib	Tau fluor cs	Tau fibril ThT
COc1ccc(N=Nc2n(C)c3ccccc3[n+]2C)cc1	.	50µM	?	?	3.2µM
Nc1sc(-c2ccccc2)cc1C(=O)N/N=C/c1ccc(Cl)cc1	.	.	.	14µM[quencher]	4µM
COc1ccc(C=O)cc1OS(=O)(=O)c1ccc(NC(C)=O)cc1	.	.	.	.	.
CN(C)CCCN(C(=O)c1ccc(S(=O)(=O)N2CCc3ccccc3C2)cc1)c1nc2c(F)cccc2s1	.	.	/	/	/
CCSS(=O)(=O)c1cccc2cccnc12	.	20µM	?	.	?
Cc1ccc(SCc2cc(=O)c3c(=O)n(-c4ccccc4)[nH]c3[nH]2)cc1	.	71µM	.	.	?
Cc1cc(C(=O)CSc2nnc(-c3ccccc3F)o2)c(C)n1Cc1cccs1	.	28µM	.	.	?
Cc1ccccc1CN1C(=O)c2ccccc2S(=O)(=O)c2ccc(C(=O)OCC3CCCO3)cc21 (stereo not drawn)	/	/	.	.	.
C=CCN(C(=O)CSc1nc2c(sc3ccccc32)c(=O)n1CCN(CC)CC)c1ccccc1	.	50µM	?	.	?
O=c1[nH][nH]c(=S)n1-c1ccccc1C(F)(F)F	.	7.94µM	.	.	?
COc1cc(/C=C2\SC(=S)N(NS(=O)(=O)c3ccc(C)cc3)C2=O)cc(OC)c1OC	.	.	.	.	?
CCc1ccc(CNC(=O)CN2C(=O)CSc3c2c(C)nn3-c2ccccc2)cc1	/	/	.	.	.
O=C(O)/C=C/C(=O)Nc1ccccc1-c1ccccc1NC(=O)/C=C/C(=O)O	.	7.94µM	?	.	?
CCOc1ccc(C2C(C(=O)C3CC3)N3C=C(C#N)C=CC3C2(C#N)C#N)cc1 (stereo not drawn)	.	?	?	.	16µM
COc1cccc(C(=O)N2CCN(Cc3ccccc3C(F)(F)F)CC2)c1	.	56µM	.	.	.
CSCCOC(=O)C1=C(C)NC(=O)NC1c1ccc2c(c1)OCO2 (stereo not drawn)	.	.	/	/	/
CCOc1ccc(S(=O)(=O)N(CC(=O)NCCSCc2ccccc2)c2ccccc2)cc1	/	/	?	.	.
Cn1c(-[n+]2c(-c3ccccc3)cc(-c3ccccc3)cc2-c2ccccc2)nc2cc([N+](=O)[O-])ccc21	.	22µM	.	.	?
O=C(CC1Oc2ccccc2NC1=O)NCc1ccccc1 (stereo not drawn)	.	.	.	.	.
CC(=O)Nc1ccc2nc(SCCOc3ccccc3Cl)sc2c1	/	/	11µM	11µM[quencher]	?
NC(=O)c1cc2c3ccccc3ccn2c1-c1ccccc1	.	.	?	14µM[quencher]	14µM
c1ccc(-c2cnc(CSc3nnc4ccccn34)o2)cc1	-37	.	.	.	.
FC(F)Oc1ccc(-c2csc(NNC3=NCCCCC3)n2)cc1	.	22µM	?	.	28µM
CC(C)c1nc(SCC(=O)N2CCCc3ccccc32)c2c(=O)n(C)c(=O)n(C)c2n1	.	44.7µM	.	.	?
N#CC1=C(N)OC2=C(CCC/C2=C/c2ccoc2)C1c1ccoc1 (stereo not drawn)	.	39.8µM	?	.	28.2µM
COc1ccc(N=Nc2cc(C)ccc2O)cc1	.	.	.	?	15.8µM
COc1ccc(Cl)cc1NCc1nnc2n1CCCCC2	/	/	.	.	.
NC(=O)[C@@H]1CCCN1C(=O)[C@H](Cc1cnc[nH]1)NC(=O)[C@@H]1CCC(=O)N1	/	.	/	/	/
O=C(c1cnccn1)N1CCC2(CC1)CN(Cc1cc(C(F)(F)F)cc(C(F)(F)F)c1)C2	.	.	/	/	/
CCOc1ccc(Cl)cc1/C=N/NC(N)=O	-39	.	.	.	.
